From PubChem BioAssay
Most compounds without a hit are left out; they make up all but 1.4% or so of the library.
pAkt inh: inhibitors of Akt phosphorylation; Neuro2A IGF-stimulated pAkt S473 HTRF, 20 min; hits give low values; actives 0.32% (n = 360,000); activity change, % for hits at 50 µM; in the data active means activity change below about -80%; inconclusive means mostly about -51% to -80%; further: on the % scale 0 is the no-effect control and ±100 the full control effect
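Neuro2A cells in DMEM with 0.5% FBS, overnight at 37 deg C, given compound at single 50 µM final, then IGF (6 nM final) for 20 min at 37 deg C. Lysed; phospho-Akt Ser473 by HTRF after 24 h, 665/615 ratio.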
TrxR1 substrate: is turned over as a substrate by rat TrxR1 | actives 0.01% (n = 390,000) | purified TrxR1 substrate turnover, NADPH consumption readout | Potency, µM (doses to about 114 µM), for inactives: at the top dose activity change, negative = substrate turnover | AID 588456; further: potency means the concentration at half of the fitted maximal effect; on the % scale 0 is the no-effect control and ±100 the full control effect; nearly all actives have a fitted effect of over 50% in size
Target sequence (O89049 whole entry, looked up): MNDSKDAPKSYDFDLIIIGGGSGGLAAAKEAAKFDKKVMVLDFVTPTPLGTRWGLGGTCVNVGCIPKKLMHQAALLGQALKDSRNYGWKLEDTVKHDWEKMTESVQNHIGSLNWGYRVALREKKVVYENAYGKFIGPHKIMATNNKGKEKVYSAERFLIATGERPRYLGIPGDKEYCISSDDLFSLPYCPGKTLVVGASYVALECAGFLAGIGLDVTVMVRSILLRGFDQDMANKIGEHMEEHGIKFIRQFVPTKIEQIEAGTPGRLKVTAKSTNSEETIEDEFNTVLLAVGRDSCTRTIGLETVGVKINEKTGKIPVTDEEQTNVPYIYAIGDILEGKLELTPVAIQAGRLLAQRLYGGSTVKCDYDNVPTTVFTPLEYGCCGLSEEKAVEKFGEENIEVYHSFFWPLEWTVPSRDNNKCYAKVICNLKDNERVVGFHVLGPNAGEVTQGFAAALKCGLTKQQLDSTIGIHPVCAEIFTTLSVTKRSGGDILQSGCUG
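Rat TrxR1, dispensed at 90 nM, was prereduced with 400 uM NADPH (final) for 5 min at ~22 deg C, then incubated with compound 15 min before 400 uM selenite. A first-read NADPH fluorescence drop versus no-compound background flagged substrates.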
rTrxR1 inhibitor: blocks rat thioredoxin reductase 1. O89049. recombinant rTrxR1, NADPH fluorescence consumption, selenite substrate. Potency, µM (titrated, usually from 114 µM), without a hit: at the top dose activity change, negative = inhibition, actives largely listed as inhibitors. actives 1% (n = 390,000). AID 588453; further: potency means the concentration at half of the fitted maximal effect; on the % scale 0 is the no-effect control and ±100 the full control effect; nearly all actives have a fitted effect of over 65% in size
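Rat TrxR1 (90 nM in the dispensed reagent) was pre-reduced with 400 uM NADPH for 5 min at room temperature, then incubated with compound for 15 min. After 400 uM selenite was added, NADPH fluorescence (Ex 340/Em 450 nm) was followed for 8 min.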
N370S GC: N370S glucocerebrosidase modulation, Gaucher chaperone candidate | P04062 | N370S GC spleen homogenate, 4MU-glucoside fluorescence | Potency, µM (titrated, usually from 59.4 µM), without a hit: at the top dose activity change, negative = inhibition, hits mostly inhibitors | actives 0.092% (n = 330,000) | AID 2101;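 further: potency means the concentration at half of the fitted maximal effect; 0% = full enzyme activity and -100% = no enzyme basal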
A-T KAP1 phos: candidate therapy for ataxia-telangiectasia; F2112 A-T fibroblasts, KAP-1 phosphorylation AlphaLISA; neocarzinostatin DNA damage 30 min before lysis; Potency, µM (highest dose often 57.5 µM), for the others: at the top dose activation, usual class: activators; actives 0.19% (n = 320,000); further: potency means the concentration at half of the fitted maximal effect; % of control where 0% means no effect; nearly all actives have a fitted effect of over 45% in size
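hTERT-immortalized A-T patient fibroblasts (F2112), 500 cells/well in OPTI-MEM, 1% FBS, got compounds for 60 min, then NCS for 30 min at 37C. Lysates were then assayed for phospho-KAP-1 by AlphaLISA (anti-pKAP1 donor, anti-KAP1 acceptor beads), 6 hr at 25C.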
Pin1 inh: inhibitors of human Pin1 | Pin1 FP peptide displacement, HiFluor488, 10 min | Q13526 | Potency, µM (highest dose often 115 µM), without a hit: at the top dose activity, negative = inhibition, most hits filed as inhibitors | actives 0.009% (n = 390,000); active means well fitted inhibition curve with a large enough effect in the polarisation, with a control signal flat, not every such curve was filed as active; inconclusive means small, poorly fitted or top-dose-only effect, or effect the other way, or a change in a side signal; inactive means no such curve, though single readings can be large or run the other way; the % refers to the polarisation; further: potency means the concentration at half of the fitted maximal effect; on the % scale 0 is the no-effect control and ±100 the full control effect
Target sequence (Q13526 whole entry, looked up): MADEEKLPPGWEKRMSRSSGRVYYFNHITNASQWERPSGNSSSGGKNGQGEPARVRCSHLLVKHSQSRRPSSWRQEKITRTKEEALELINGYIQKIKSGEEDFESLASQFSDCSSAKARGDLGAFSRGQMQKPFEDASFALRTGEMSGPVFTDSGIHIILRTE
* = called active by the depositor; i = inactive; ? = inconclusive; nt = no result given; ! = not active in a repeat; [ ] = dose if it differs, or a comment. Unless noted, the call rests on the fitted dose curve; in most records, active means well fitted curve in the direction sought with a large enough effect; inconclusive means small, poorly fitted or top-dose-only effect, or another doubt; inactive means no such curve, though single readings can be large; an effect the other way counts as inactive or inconclusive.

SMILES	pAkt inh	TrxR1 substrate	rTrxR1 inhibitor	N370S GC	A-T KAP1 phos	Pin1 inh
O=C(CSc1nc2scc(-c3ccco3)c2c(=O)n1-c1ccccc1)NCC1CCCO1 (stereo not given)	nt	-5%	45µM*	11%	-2%	?
O=C(O)CCc1c2ccc(=O)c(O)c-2oc2c(O)c(O)ccc12	nt	-5%	56µM*	nt	nt	nt
COc1cc2c(c(O)c1OC)-c1c(cc(OC)c(OC)c1OC)C[C@@H](C)[C@@H](C)C2	i	-3%[57.1 µM]	0%[57.1 µM]	1%	20µM*	11%
COc1cccc(N2C(=O)CC(c3c[nH]c4ccccc34)C2=O)c1 (stereo not given)	-102%*	6%[57.1 µM]	25%[57.1 µM]	-15%	3%	5%
O=S(=O)(C/C(=C/CO)S(=O)(=O)c1ccccc1)c1ccccc1	i	10%	2.2µM*	4%	?	10%
O=C(O)Cn1c(O)c(C=Nc2ccccc2)sc1=S	-107%*!	-7%	-6%	-8%	2%	39%
CC(=O)C(=Cc1ccc(C(=O)O)cc1)C(C)=O	i	2%	?	22%	-9%	-14%
COCCN(CC(=O)NC1CCCCC1)C(=O)/C=C/C(=O)c1ccc(OC)cc1O	i	9%[57.1 µM]	2µM*	-5%	-7%	1%
CC(C)(C)n1ncc2c(=O)n(Cc3ccc(F)c(C(F)(F)F)c3)cnc21	nt	-6%	9%	nt	nt	nt
Cc1cccc2c(N=O)c(O)[nH]c12	i	0%	16%	-3%	3.2µM*	?
Cn1cnc([N+](=O)[O-])c1S(=O)(=O)c1cccc(Cl)c1	i	-4%	?	-2%	0%	1%
CCn1cc(C(=O)NCc2ccc(C)o2)c2cc(OC)c(OC)cc2c1=O	i	-1%	22µM*	-21%	0%	8%
COc1ccc2[nH]cc(CCNc3ccnc(-c4ccccc4C)n3)c2c1	nt	nt	nt	14µM*	nt	nt
N[C@@H](CSSC[C@H](N)C(=O)O)C(=O)O	nt	nt	nt	-4%	nt	nt
CCOc1ccccc1N(CC(=O)NCCSCc1ccco1)S(=O)(=O)c1ccccc1	i	-8%	22µM*	3%	1%	10%
O=Cc1ccc2[nH]ccc2c1	nt	3%	20%	nt	nt	nt
CCOc1cc(C(=O)OCc2ccc(OC)cc2)ccc1OCC(=O)N1CCOCC1	i	1%	27%	nt	0%	-2%
Cc1ccc2c(c1)Sc1ccccc1CC2=O	i	-15%	16%[57.1 µM]	nt	40µM*	-5%
Cc1ccc(-n2ncc(C(=O)N3CCN(C(=O)c4ccco4)CC3)c2C2CCN(C(=O)OC(C)(C)C)CC2)cc1C	i	-8%	28µM*	-20%	-3%	5%
CN(C)c1ccc(/C=C/c2cc3ccccc3c[n+]2C)cc1	nt	-15%	-25%	nt	nt	nt
Cc1ccccc1C(=O)NC(=S)Nc1ccc(N2CCOCC2)cc1	i	-12%	56µM*	0%	-4%	6%
Cc1c(NC(=O)c2cc(-c3ccco3)on2)c(=O)n(-c2ccccc2)n1C	i	1%	-9%	-26%	-7%	-1%
CCOC(=O)CC(NC(=O)CCc1c(C)nc2cc(-c3ccccc3)nn2c1C)c1ccc(C)cc1 (stereo not given)	nt	27%	56%	nt	nt	-1%
Cn1nc(-c2ccncc2)nc2c(=O)n(C)c(=O)nc1-2	nt	20µM*	20µM*	nt	nt	nt
Cc1ccc(NC(=O)CSc2ncc3c(n2)-c2ccccc2N(C)S3(=O)=O)c(Cl)c1	nt	11%[57.1 µM]	33%[57.1 µM]	nt	nt	24%
SMILES	pAkt inh	TrxR1 substrate	rTrxR1 inhibitor	N370S GC	A-T KAP1 phos	Pin1 inh
C=CCn1c(SCC(=O)NCCOC)nc2scc(-c3ccco3)c2c1=O	i	-2%	45µM*	-2%	-12%	0%
O/N=C(/CBr)c1ccc2ccccc2c1	nt	11%[0.0914 µM]	25µM*	nt	nt	nt
Cc1cc2c(s1)c1cnn(Cc3ccccc3C)c(=O)c1n2C	nt	nt	nt	nt	nt	-2%
COCCN1C=C(C(=O)OC)C(c2ccc(Cl)cc2)C(C(=O)OC)=C1	i	79%[57.1 µM]	29%[57.1 µM]	4%	28%	3%
COc1ccc2c(CNCc3cccs3)c(C(=O)O)n(Cc3ccccc3C)c2c1	nt	0%	3%	nt	nt	?
CC(C)NC(=O)NS(=O)(=O)c1cnccc1NC1CC2CCC1C2 (stereo not given)	-107%*	10%[57.1 µM]	12%	12%	nt	-6%
COc1ccc(C(=O)C[n+]2cc(Br)cc(Br)c2)cc1	nt	2%	22%	nt	nt	nt
O=C(NCCN1CCCC1)c1cccc(Cl)c1	i	3%[57.1 µM]	10%[57.1 µM]	8%	1%	-1%
CC(C)(Cc1ccc(O)cc1)NC(=O)CC(=O)N=Nc1c(O)[nH]c2cc(Br)ccc12	i	-11%	7%	11µM*	4%	0%
O=S(=O)(Nc1cc(Sc2ncn[nH]2)c(O)c2ccccc12)c1ccccc1	i	25µM*	11µM*	-2%	-7%	45µM*
COc1ccc(N2C(=O)C(Cl)=C(Oc3cccc(OC)c3)C2=O)cc1	i	-14%[57.1 µM]	0.45µM*	-21%	-1%	-5%
O=S(=O)(NCC(c1ccco1)S(=O)(=O)c1cccs1)c1ccccc1 (stereo not given)	nt	2%[57.1 µM]	16µM*	nt	nt	1%
CCN(CC)c1ccc2cc(-c3nc(-c4ccc(OC)cc4)cs3)c(=O)oc2c1	i	-18%	?	11%	25µM*	?
Cc1cc2c(s1)c1cnn(Cc3cc(C(F)(F)F)cc(Cl)c3F)c(=O)c1n2C	nt	nt	nt	nt	nt	4%
CC(=O)Nc1ccc(C2=NN(c3ccccc3)C(c3cccs3)C2)cc1 (stereo not given)	i	109%[57.1 µM]	12%[57.1 µM]	?	25µM*	-7%
Cn1cccc1CC(=O)N/N=C/C=C/c1ccco1	i	-4%	50µM*	6%	nt	?
N#CCCn1cc(/C=N/O)c(-c2ccccc2)n1	i	-8%	6%	-1%	nt	-6%
N#CC(C#N)=C1NC2(CCCCC2)Cc2ccccc21	i	1%	33%	18%	11%	-4%
CC1(C)Cc2c(C#N)c(N)sc(=S)c2CS1	i	6%[57.1 µM]	14µM*	-1%	-3%	?
O=c1[nH]c2cc3c(cc2cc1CN(Cc1cccs1)Cc1nnnn1Cc1ccco1)OCCO3	i	27%	16µM*	5%	2%	16%
COc1cc2c(NC3CCN(C)CC3)nc(N3CCCN(C)CC3)nc2cc1OCc1ccccc1	nt	31%	-18%	nt	nt	nt
